What is called inhibition is the relative decrease from the control value, in per cent.

Out of some 2,300 compounds screened, about 1,700 (74%) were called active. The set was probably picked from earlier hits. The list shows a part of the results. Results with a measured potency or affinity are listed apart. A number with no mark means an inactive call. The rule behind the calls is not given here.

The record followed here is PubChem BioAssay AID449764 (Southern Research Specialized Biocontainment Screening …, 2010).

The test is described as follows: Mycobacterium tuberculosis H37Rv growth inhibition, no glycerol, confirmatory dose response (AID 449764).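 Note: growth read after 7 days of incubation.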 The settings on record: series mostly up to 100 µM; inhibition: at the top concentration.
For `C=CCn1c(Cc2cccs2)nnc1SCC(=O)Nc1ccc(C(=O)OCC)cc1`, the “inhibition” value was 0.82%.
As for `CCCCCCCC(=O)N/N=C(/C)c1c(O)cc(C)oc1=O`, the “inhibition” value was -9.85%.
For the compound `CN1CCN(CC/C=C2/c3ccccc3Sc3ccc(S(=O)(=O)N(C)C)cc32)CC1`, the “inhibition” value is -1.39%.
On to `O=c1oc2cc(O)ccc2c2ccccc12`, for which the “inhibition” value was -2.92%.
Under `CCCCCOc1ccc(N2C(=O)C3C4C=CC(C3C2=O)N(C)C4=O)cc1` (stereo unspecified) stands -6.07%.
Turning to `O=c1c2cc(-c3ccccc3)sc2ncn1/N=C/c1ccco1`, the “inhibition” value is 26.1%.
As for `O=C(NC1CCCCC1)C(c1ccc2ncccc2c1)N(Cc1ccco1)C(=O)c1ccc2c(c1)OCCO2` (stereo unspecified), the “inhibition” value is 4.79%.
Turning to `CCCCc1ccc(NC=C2C(=O)OC3(CCCCC3)OC2=O)cc1`, the “inhibition” value was 1.5%.
Turning to `O=C(Nc1ccc(N2CCOCC2)c(Cl)c1)c1c(F)c(F)c(F)c(F)c1F`, the “inhibition” value is 16.1%.
On to `Cc1cc(N2CCCCC2)n2ncc(-c3ccc(Cl)cc3)c2n1`, for which the “inhibition” value was 4.56%.
For the compound `CCSCc1nnc(SCC(=O)Nc2cccc(SC)c2)n1C`, the “inhibition” value is 0.62%.
As to `Cc1ccc(C(=O)N/N=C/C=C/c2ccccc2)cc1`, the “inhibition” value is -6.65%.
For the compound `Cc1nn(Cc2ccccc2)c(C)c1C(=O)OCC(=O)c1cc(C)n(CC(F)(F)F)c1C`, the “inhibition” value is 2.72%.
Consider `CCCCCC(=O)Nc1cccc2ccccc12`, for which the “inhibition” value was 24.4%.
`Cc1cc(C)c2nc(N3CCCC(C(=O)N4CCN(c5ncccn5)CC4)C3)sc2c1` (stereo unspecified): the “inhibition” value was -1.73%.
As to `Cc1c(NC(=O)c2ccc([N+](=O)[O-])o2)cccc1-c1nc2ncccc2o1`, the “inhibition” value was -10.9%.
As to `CCCCCOC(=O)Nc1nnc(CCCCC)s1`, the “inhibition” value was -0.7%.
As to `C/C(CC(=O)Nc1ccc(C)c(Cl)c1)=N\NC(=O)Cc1cnc(N)s1`, the “inhibition” value was 21.7%.
Turning to `Cc1ccc(N/N=C/C=C/c2ccco2)cc1`, the “inhibition” value was 13.8%.
The same measure for `CCOC(=O)N1CCN=C1SCc1ccc(C(F)(F)F)cc1`: 3.73%.
With `O=C(CSc1nc2ccccc2[nH]1)N1c2ccccc2Sc2ccccc21`, the “inhibition” value was 4.61%.
For `CCOC(=O)Oc1ccc2oc(C)c(C(=O)OCCOC)c2c1`, the “inhibition” value was 7.24%.
On to `C=CC[N@@+]12CC[C@]34c5ccccc5N5/C=C6\C7N(/C=C(\C53)[C@@H](C[C@@H]41)/C(=C/CO)C2)c1ccccc1[C@@]71CC[N@@+]2(CC=C)C/C(=C\CO)[C@@H]6C[C@@H]12` (stereo partly specified), for which the “inhibition” value is 15.8%.
Under `CCOC(=O)c1c(CN2CCN(Cc3ccccc3)CC2)n(C)c2cc(Br)c(OC)cc12` stands 2.08%; under `O=C1N[C@@H](Cc2ccccc2)C(=O)N2[C@H]3Nc4ccccc4[C@@]3([C@]34C[C@H]5C(=O)N[C@@H](Cc6ccccc6)C(=O)N5[C@H]3Nc3ccccc34)C[C@@H]12`, 27.3%.
The same measure for `CCC(=O)c1coc2ccc(O)cc12`: 3.23%; for `CC(C)NCC(O)c1ccc(O)c(O)c1` (stereo unspecified): -0.07%.
Turning to `CCc1ccc(-n2nc3cc(C)c(N)cc3n2)cc1`, the “inhibition” value is 9.43%.
The same measure for `CCOc1ccc(N2C(=O)CS/C2=C(\C(Cl)=C(Cl)Cl)[N+](=O)[O-])cc1`: -1.12%; for `CC(=O)c1c(C)n([O-])c2cc(F)c(F)cc2[n+]1=O`: -9.5%.
The same measure for `CCCCn1c(-c2ccc(C(C)(C)C)cc2)nc2cc3[nH]c(=O)c(C(C)C)nc3cc21`: 4.74%; for `Cc1nn(-c2ccccc2)c(N2CCCC2)c1/C=N/Nc1ccc(S(N)(=O)=O)cc1[N+](=O)[O-]`: 14.3%; for `CC(=O)/C(=N\Nc1ccc(C)cc1)N1CCOCC1`: 1.57%.
As to `Cc1ccc(C(=O)CCC(=O)OCC(=O)Nc2c(C)nn(-c3ccccc3)c2C)cc1`, the “inhibition” value is -6.34%.
For `CCCCCn1c(CN2CCN(c3cccc(Cl)c3)CC2)nc2c1c(=O)[nH]c(=O)n2C`, the “inhibition” value was 11.1%.
Turning to `CSc1cccc(N=C2C(=O)Nc3ccccc32)c1`, the “inhibition” value is -2.79%.
In the case of `Cc1ccc(Sc2ccc(/C=C3/C(=O)NN(c4ccccc4)C3=O)o2)cc1`, the “inhibition” value was -5.58%.
Consider `COc1cccc(C(=O)/C=C2\Sc3ccccc3N2C)c1`, for which the “inhibition” value was 8.66%.
Under `Fc1ccc(-c2nnc(CSc3nnc(-c4cccs4)o3)o2)cc1` stands 1.3%; under `CC/C(=C\C(=O)c1cccnc1)Nc1ccc(C)c(C)c1`, 10.2%.
`C=C(C)C1CC=C(C)/C(=N/NC(=O)CNc2ccc(OCC)cc2)C1` (stereo unspecified): the “inhibition” value was -7.09%.
Regarding `Cc1[nH]nc2nc3c(c(OC(=O)c4ccccc4)c12)c(=O)n(C)c(=O)n3C`, the “inhibition” value is -48%.
In the case of `O=C1CC(Nc2ccc3ccccc3c2)C(=O)N1Cc1ccccc1` (stereo unspecified), the “inhibition” value was -40.4%.
Turning to `O=C(COC(=O)C1CCN(c2ccc(C(F)(F)F)cn2)CC1)Nc1ccc(F)cc1[N+](=O)[O-]`, the “inhibition” value was 3.56%.
For the compound `Cc1ccc(N=Nc2c(C)[nH]n(C(N)=S)c2=O)cc1`, the “inhibition” value is 0.95%.
Take `O=C(Nc1cccc(C(F)(F)F)c1)c1ccc2nc(-c3ccco3)c(-c3ccco3)nc2c1`: the “inhibition” value is -1.75%.
Take `Nc1cccc(-c2cc3ccccc3oc2=O)c1`: the “inhibition” value is 0.03%.
As to `CC(C)c1nnc(NC(=O)CCC(=O)N2CCN(c3ccc(Cl)cc3)CC2)s1`, the “inhibition” value was 18%.
`CCCC(=O)Nc1sc2c(c1C#N)CCCCC2`: the “inhibition” value was -7.16%.
For the compound `O=[N+]([O-])c1ccc(COc2ccc(-c3[nH]ncc3-c3ccc(Cl)cc3)c(O)c2)cc1`, the “inhibition” value was -5.46%.
Under `Cc1nc(S/C(=C/c2ccc(-c3ccc(Cl)cc3)o2)C(=O)O)n[nH]1` stands 0.99%.
Consider `Cc1ccc(NN=C2c3ccccc3-c3ccccc32)cc1`, for which the “inhibition” value is -1.03%.
For the compound `CN1CCC(=NNC(=O)C(=O)Nc2ccccc2F)CC1`, the “inhibition” value was -0.59%.
As for `O=C(Nc1cccc(-c2ccc(N3CCCCC3)nn2)c1)c1ccc(Br)o1`, the “inhibition” value was 4.5%.
For the compound `CCOC(=O)c1sc(C)c2c(=O)n(CC(=O)c3ccc(Br)cc3)nnc12`, the “inhibition” value is -0.02%.
Take `CCOC(=O)c1ccc(N2CC(O)=C(c3nc4ccccc4c(=O)[nH]3)C2=N)cc1`: the “inhibition” value is 0.03%.
For the compound `CCN(CC)S(=O)(=O)c1cccc(NC(=O)Nc2cccc(C(F)(F)F)c2)c1`, the “inhibition” value is 13.6%.
Turning to `Cc1ccc(-c2cccc(NC(=O)C3C4C=CC(C4)C3C(=O)O)c2)o1` (stereo unspecified), the “inhibition” value is 19.9%.
Consider `CC1Nc2ncnc(N3CCN(c4ccccc4)CC3)c2N(Cc2ccc(Br)cc2)C1=O` (stereo unspecified), for which the “inhibition” value is 2.31%.
`COc1cc2[nH]c3c(N4CCN(c5ccccn5)CC4)ncnc3c2cc1OC`: the “inhibition” value was 4.78%.
With `Clc1ccc(CSc2ncn[nH]2)cc1`, the “inhibition” value is 5.76%.
In the case of `COc1ccc(-c2ccnc3nc(N4CCN(c5ccccc5)CC4)nn23)cc1`, the “inhibition” value is 9.15%.
In the case of `c1ccc(CCN2CN=C(Nc3nc4ccccc4o3)NC2)cc1`, the “inhibition” value is -12.8%.
As for `Cc1ccc(NC(=O)COC(=O)c2ccc(=O)n(Cc3ccccc3)n2)cc1F`, the “inhibition” value is -2.62%.
On to `COc1cc(OC)nc(Oc2ccccc2C(=O)Oc2ccc(Cl)cc2)n1`, for which the “inhibition” value was 5.33%.
In the case of `CCNc1nc(NC(C)(C)C)nc(N2CCCCC2)n1`, the “inhibition” value is 6.41%.
